We go through 7 compounds from ChEMBL document CHEMBL1961873, “Compounds: GSK PKIS; Assays: Nanosyn kinase panel” (2012).

Assay [1] concerns the target Mitogen-activated protein kinase 3 (Homo sapiens) (UniProt P27361). The note with it: at 1 µM.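 Also: values are mean percent inhibition of MAPK3.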
Assay [2] addresses SRSF protein kinase 3 (Homo sapiens) (UniProt Q9UPE1). The note with it: at 0.1 µM.
For assay [3] the target is unchanged. The note with it: at 1 µM.
In assay [4] the target is Mitogen-activated protein kinase 14 (Homo sapiens) (UniProt Q16539). The note with it: at 0.1 µM.
Mitogen-activated protein kinase 14 (Homo sapiens), sequence (Q16539 whole entry): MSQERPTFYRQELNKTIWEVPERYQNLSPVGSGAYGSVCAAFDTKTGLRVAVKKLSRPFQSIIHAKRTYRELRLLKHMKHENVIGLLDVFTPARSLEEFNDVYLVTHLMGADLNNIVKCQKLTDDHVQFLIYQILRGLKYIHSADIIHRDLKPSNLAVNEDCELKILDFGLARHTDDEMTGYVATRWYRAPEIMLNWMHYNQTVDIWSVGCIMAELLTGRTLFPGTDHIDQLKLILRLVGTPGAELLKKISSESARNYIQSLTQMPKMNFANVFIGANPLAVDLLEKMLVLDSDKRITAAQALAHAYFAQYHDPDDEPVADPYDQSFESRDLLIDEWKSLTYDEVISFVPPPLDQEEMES
The target is the same in assay [5]. The note with it: at 1 µM.
The target of assay [6] is Mitogen-activated protein kinase 11 (Homo sapiens) (UniProt Q15759). The note with it: at 0.1 µM.
Mitogen-activated protein kinase 11 (Homo sapiens), sequence (Q15759 whole entry): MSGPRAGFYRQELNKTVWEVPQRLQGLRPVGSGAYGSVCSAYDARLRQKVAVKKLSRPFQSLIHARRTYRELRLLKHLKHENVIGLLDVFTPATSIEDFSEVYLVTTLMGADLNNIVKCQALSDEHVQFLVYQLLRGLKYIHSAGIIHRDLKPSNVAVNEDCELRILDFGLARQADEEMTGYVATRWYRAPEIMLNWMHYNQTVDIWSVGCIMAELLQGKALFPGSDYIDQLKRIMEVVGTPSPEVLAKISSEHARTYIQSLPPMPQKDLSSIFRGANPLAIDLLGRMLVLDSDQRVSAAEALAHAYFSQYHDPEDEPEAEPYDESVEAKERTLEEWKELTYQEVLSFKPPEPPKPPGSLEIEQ
Assay [7] has the same target. The note with it: at 1 µM.
The target of assay [8] is T1, Mitogen-activated protein kinase 13 (Homo sapiens) (UniProt O15264).
T1 sequence (whole entry): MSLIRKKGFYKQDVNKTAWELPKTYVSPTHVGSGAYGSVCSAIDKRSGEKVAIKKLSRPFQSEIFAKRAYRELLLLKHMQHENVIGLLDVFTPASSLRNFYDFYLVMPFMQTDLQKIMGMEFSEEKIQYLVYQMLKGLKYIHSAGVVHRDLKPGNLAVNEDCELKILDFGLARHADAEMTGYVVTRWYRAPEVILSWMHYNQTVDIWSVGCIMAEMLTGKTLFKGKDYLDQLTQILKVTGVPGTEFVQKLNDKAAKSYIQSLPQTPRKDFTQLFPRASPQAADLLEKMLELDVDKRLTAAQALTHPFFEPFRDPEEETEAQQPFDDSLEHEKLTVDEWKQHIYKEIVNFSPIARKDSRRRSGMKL
The note with it: at 0.1 µM.

Assay [9] has as its target T1, Mitogen-activated protein kinase 13 (Homo sapiens). The note with it: at 1 µM.
In assay [10] the target is T2, Mitogen-activated protein kinase 12 (Homo sapiens) (UniProt P53778).
T2 sequence (whole entry): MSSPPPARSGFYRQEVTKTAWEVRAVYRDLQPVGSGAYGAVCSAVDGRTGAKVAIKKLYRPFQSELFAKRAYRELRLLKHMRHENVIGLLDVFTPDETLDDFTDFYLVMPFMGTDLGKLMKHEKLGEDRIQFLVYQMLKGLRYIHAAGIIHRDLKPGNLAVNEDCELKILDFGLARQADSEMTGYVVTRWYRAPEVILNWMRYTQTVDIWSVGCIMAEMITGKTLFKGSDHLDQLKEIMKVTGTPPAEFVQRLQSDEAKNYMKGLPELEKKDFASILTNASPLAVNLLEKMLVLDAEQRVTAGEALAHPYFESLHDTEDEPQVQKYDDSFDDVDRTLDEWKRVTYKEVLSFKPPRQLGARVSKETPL
The note with it: at 0.1 µM.

The target of assay [11] is T2, Mitogen-activated protein kinase 12 (Homo sapiens). The note with it: at 1 µM.
Assay [12] has as its target SRSF protein kinase 1 (Homo sapiens) (UniProt Q96SB4). The note with it: at 0.1 µM.
Assay [13] shares this target. The note with it: at 1 µM.
Assay [14] deals with Phosphatidylinositol 4,5-bisphosphate 3-kinase catalytic subunit alpha isoform (Homo sapiens) (UniProt P42336). The note with it: at 0.1 µM.
Phosphatidylinositol 4,5-bisphosphate 3-kinase catalytic subunit alpha isoform (Homo sapiens), sequence (P42336 whole entry, canonical isoform): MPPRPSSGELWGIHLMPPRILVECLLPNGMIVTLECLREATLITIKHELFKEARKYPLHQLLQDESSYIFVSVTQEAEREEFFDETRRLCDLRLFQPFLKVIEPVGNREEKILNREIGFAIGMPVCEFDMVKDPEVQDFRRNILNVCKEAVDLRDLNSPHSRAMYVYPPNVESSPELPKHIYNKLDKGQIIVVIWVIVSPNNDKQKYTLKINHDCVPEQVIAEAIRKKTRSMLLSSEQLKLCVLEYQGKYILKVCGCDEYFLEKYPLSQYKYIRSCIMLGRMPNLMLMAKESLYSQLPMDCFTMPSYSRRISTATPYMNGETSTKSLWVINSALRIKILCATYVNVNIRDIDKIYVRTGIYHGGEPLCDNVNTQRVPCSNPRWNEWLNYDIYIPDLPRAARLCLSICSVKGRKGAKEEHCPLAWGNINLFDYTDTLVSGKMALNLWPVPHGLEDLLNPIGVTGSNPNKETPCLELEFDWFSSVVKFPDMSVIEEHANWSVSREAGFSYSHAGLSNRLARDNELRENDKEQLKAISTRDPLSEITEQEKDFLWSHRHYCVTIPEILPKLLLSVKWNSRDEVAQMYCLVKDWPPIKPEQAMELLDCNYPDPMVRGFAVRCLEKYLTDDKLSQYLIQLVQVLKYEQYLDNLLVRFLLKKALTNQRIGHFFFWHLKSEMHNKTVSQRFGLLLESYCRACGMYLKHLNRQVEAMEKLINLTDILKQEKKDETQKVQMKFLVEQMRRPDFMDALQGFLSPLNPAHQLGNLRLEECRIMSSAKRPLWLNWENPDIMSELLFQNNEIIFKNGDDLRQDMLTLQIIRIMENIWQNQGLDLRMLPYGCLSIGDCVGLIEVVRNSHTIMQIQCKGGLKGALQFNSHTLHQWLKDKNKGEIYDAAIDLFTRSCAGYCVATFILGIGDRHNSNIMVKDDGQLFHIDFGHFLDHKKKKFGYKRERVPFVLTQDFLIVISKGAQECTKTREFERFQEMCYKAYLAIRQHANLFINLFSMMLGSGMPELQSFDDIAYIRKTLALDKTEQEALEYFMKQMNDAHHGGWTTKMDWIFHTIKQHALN
Assay [15] has the same target. The note with it: at 1 µM.
In assay [16] the target is T3, Phosphatidylinositol 4,5-bisphosphate 3-kinase catalytic subunit delta isoform (Homo sapiens) (UniProt O00329).
T3 sequence (whole entry): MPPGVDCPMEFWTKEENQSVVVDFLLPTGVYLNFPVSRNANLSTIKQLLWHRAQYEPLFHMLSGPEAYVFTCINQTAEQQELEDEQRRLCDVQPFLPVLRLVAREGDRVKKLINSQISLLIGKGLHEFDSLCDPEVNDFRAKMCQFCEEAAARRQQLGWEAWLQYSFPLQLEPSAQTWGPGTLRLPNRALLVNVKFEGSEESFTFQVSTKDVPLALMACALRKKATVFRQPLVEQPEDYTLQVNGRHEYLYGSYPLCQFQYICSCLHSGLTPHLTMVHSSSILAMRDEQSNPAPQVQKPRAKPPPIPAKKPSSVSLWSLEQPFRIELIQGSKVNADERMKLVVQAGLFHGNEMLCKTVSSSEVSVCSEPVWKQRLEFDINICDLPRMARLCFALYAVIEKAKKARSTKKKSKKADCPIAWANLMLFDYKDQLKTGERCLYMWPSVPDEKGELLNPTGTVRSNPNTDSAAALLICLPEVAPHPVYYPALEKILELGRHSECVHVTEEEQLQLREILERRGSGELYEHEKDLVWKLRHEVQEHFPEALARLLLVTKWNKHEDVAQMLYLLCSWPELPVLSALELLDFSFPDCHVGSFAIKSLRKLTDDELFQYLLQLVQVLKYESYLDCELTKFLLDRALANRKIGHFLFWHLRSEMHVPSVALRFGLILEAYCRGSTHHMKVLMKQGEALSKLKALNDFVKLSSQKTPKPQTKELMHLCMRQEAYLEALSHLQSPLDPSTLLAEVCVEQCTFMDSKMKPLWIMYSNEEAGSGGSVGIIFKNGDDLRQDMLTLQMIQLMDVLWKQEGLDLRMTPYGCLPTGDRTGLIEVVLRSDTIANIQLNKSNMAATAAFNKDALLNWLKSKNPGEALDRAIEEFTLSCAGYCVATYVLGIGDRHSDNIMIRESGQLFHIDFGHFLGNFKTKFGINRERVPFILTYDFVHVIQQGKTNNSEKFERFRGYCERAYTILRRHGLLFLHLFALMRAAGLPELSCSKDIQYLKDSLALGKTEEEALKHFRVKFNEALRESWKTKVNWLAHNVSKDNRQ
The note with it: at 0.1 µM.

Assay [17] addresses T3, Phosphatidylinositol 4,5-bisphosphate 3-kinase catalytic subunit delta isoform (Homo sapiens). The note with it: at 1 µM.
Assay [18] has as its target Phosphatidylinositol 4-kinase beta (Homo sapiens) (UniProt Q9UBF8). The note with it: at 0.1 µM.
For assay [19] the target is unchanged. The note with it: at 1 µM.
Assay [20] deals with Sphingosine kinase 1 (Homo sapiens) (UniProt Q9NYA1). The note with it: at 0.1 µM.
Sphingosine kinase 1 (Homo sapiens), sequence (Q9NYA1 whole entry): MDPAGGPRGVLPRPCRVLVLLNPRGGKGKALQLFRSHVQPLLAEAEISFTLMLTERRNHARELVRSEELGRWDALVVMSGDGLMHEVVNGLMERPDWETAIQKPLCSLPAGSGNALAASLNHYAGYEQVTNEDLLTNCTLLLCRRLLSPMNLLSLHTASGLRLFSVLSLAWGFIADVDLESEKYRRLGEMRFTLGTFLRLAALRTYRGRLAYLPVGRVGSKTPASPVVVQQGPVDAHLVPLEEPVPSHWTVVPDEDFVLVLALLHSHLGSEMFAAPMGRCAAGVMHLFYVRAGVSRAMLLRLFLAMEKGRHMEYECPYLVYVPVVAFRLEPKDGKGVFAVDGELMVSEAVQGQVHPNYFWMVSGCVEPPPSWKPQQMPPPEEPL

SRSF protein kinase 1 (Homo sapiens), sequence (Q96SB4 whole entry): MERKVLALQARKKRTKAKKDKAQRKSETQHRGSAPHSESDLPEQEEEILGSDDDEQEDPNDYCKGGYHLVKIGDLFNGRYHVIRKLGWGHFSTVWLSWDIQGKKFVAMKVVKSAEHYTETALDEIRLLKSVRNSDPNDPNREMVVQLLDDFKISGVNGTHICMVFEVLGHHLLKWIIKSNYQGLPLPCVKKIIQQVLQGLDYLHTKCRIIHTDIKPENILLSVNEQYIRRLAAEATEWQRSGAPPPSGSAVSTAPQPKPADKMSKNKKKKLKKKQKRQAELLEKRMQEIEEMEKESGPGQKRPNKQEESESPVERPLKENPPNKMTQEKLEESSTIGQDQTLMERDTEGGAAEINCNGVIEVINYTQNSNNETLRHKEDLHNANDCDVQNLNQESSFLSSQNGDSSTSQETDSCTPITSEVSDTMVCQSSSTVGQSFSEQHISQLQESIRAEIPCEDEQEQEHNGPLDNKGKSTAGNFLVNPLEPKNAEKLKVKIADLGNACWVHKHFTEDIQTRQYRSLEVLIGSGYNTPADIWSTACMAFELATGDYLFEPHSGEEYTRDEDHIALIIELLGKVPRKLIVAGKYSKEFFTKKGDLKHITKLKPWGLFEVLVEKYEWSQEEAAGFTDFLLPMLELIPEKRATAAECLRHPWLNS
SRSF protein kinase 3 (Homo sapiens), sequence (Q9UPE1 whole entry): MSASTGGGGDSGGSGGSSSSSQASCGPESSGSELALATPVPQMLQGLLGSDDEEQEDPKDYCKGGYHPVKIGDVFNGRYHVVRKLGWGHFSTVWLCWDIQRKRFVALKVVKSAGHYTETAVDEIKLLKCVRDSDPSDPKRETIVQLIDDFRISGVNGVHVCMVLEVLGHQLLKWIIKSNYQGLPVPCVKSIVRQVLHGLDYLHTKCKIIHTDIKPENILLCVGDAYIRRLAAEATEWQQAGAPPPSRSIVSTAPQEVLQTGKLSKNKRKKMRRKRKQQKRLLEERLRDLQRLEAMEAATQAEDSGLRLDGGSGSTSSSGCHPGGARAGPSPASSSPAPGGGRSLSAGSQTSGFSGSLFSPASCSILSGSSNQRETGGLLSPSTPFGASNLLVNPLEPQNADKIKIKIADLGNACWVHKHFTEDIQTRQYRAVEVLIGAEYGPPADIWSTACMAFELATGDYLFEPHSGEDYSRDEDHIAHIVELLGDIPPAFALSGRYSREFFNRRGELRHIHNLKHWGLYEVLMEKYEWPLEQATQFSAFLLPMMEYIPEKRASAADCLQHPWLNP
Mitogen-activated protein kinase 3 (Homo sapiens), sequence (P27361 whole entry): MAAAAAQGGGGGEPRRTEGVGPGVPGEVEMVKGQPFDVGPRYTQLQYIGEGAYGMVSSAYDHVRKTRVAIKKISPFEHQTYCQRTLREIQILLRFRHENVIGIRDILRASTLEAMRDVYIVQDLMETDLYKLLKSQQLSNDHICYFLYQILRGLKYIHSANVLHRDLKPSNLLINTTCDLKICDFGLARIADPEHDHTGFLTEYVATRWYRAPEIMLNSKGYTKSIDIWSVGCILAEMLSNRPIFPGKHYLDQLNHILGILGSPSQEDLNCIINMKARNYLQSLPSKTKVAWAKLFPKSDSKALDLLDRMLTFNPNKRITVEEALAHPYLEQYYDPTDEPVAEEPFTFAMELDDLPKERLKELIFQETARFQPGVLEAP
Phosphatidylinositol 4-kinase beta (Homo sapiens), sequence (Q9UBF8 2-816 limits assumed): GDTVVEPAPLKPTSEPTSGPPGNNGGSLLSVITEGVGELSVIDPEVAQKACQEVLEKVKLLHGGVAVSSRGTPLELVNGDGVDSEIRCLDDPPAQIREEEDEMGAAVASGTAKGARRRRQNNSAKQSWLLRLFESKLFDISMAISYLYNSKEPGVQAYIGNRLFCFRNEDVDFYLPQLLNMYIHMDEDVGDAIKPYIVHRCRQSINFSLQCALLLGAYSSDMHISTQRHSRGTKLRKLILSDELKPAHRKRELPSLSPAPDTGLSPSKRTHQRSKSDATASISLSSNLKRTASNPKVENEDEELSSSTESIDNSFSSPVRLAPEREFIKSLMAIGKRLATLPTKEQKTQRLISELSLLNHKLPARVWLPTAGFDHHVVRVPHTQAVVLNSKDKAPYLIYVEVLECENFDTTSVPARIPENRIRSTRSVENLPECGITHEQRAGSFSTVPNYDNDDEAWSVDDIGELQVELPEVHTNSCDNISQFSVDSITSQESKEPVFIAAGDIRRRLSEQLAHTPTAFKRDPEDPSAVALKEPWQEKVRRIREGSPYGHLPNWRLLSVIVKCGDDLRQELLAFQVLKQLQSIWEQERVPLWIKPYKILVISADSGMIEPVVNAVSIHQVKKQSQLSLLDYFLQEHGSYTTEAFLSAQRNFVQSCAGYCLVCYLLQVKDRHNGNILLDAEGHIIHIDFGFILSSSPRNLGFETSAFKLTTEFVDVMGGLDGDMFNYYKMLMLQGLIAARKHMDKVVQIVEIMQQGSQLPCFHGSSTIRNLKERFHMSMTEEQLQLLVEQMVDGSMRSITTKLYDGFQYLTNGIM

The inhibition is the drop in the measured response relative to a control, in per cent. Turning to `COc1cc2ncn(-c3cc(OCc4ccccc4Cl)c(C(N)=O)s3)c2cc1OC`, the inhibition in assay [1] is 1.75%; in assay [2], -0.61%; in assay [3], -1.33%; in [4], 2.7%; in assay [5], 18.4%; in [6] it was 1.39%. For the same compound, the inhibition was 4.07% in assay [7]; 0.95% in [8]; 0.78% in assay [9]; 1.88% in [10]; 0.85% in [11]; -1.26% in [12]. Also, the inhibition in [13] is -1.23%; in assay [14], 0.86%; in [15], 19.6%; in assay [16] it was 0.19%; in assay [17], 18.4%; in assay [18] it was -5.9%. In addition, the inhibition in assay [19] worked out at 1.54%; in assay [20] it was 2.8%.
As for `CS(=O)(=O)CCN(CC#N)Cc1ccc(-c2ccc3ncnc(Nc4ccc(OCc5cccc(F)c5)c(Cl)c4)c3c2)o1`, the inhibition was 1.61% in assay [1]; -3.37% in assay [2]; -0.95% in assay [3]; 4.64% in [4]; 3.94% in [5]; 1.26% in assay [6]. Besides, the inhibition in assay [7] is 0.56%; in assay [8] it was 3.05%; in assay [9] it was 2.39%; in assay [10], 2.47%; in assay [11] it was 2.68%; in assay [12], -2.4%. Also, the inhibition in assay [13] is -1.01%; in assay [14] it was 2.09%; in [15] it was 4.03%; in assay [16] it was 1.1%; in [17] it was 4.27%; in assay [18], 2.65%. Also, the results for the inhibition in assay [19] and in assay [20] were 3.34% and 1.82%, respectively.
Consider `Nc1ncnc2occ(-c3ccc(NC(=O)Nc4cc(C(F)(F)F)cc(C(F)(F)F)c4)cc3)c12`, for which the inhibition was 2.23% in [1]; 1.52% in [2]; -0.42% in assay [3]; 2.48% in assay [4]; 11% in assay [5]; 0.21% in [6]. Further, the inhibition was 8.68% in assay [7]; -0.42% in assay [8]; 14.5% in assay [9]; -0.95% in assay [10]; 10.2% in [11]; -0.82% in [12]. The inhibition in assay [13] was 0.68%; in [14], 0.61%; in assay [15], 2.7%; in assay [16] it was 2.62%; in [17] it was 3.45%; in assay [18] it was 1.16%. For the same compound, the figures for the inhibition in assay [19] and in [20] were 2.78% and 0.12%, respectively.
Consider `NCc1ccc(-c2nc(-c3ccc(Cl)c(O)c3)c(-c3ccncc3)[nH]2)cc1`, for which the inhibition in assay [1] was 0.95%; in [2], -2.12%; in assay [3], -2.01%; in assay [4], 41%; in assay [5] it was 77.1%; in [6], 13.6%. The inhibition in assay [7] is 54%; in assay [8], -0.52%; in assay [9], 1.79%; in assay [10], -0.97%; in [11] it was 2.04%; in assay [12] it was -1.76%. In addition, the inhibition in assay [13] is -4.18%; in assay [14], -0.47%; in assay [15], 3.94%; in assay [16] it was 0.9%; in [17], 6.6%; in assay [18], -3.9%. In addition, the figures for the inhibition in [19] and in assay [20] were -2.79% and 2.55%, respectively.
Take `CN(C)c1cc2c(Nc3ccc4nc(Cc5ccccc5)[nH]c4c3)ncnc2cn1`: the inhibition is 4.66% in assay [1]; -0.28% in assay [2]; -1.52% in assay [3]; 6.65% in assay [4]; 9.66% in [5]; 1.34% in [6]. Further, the inhibition in assay [8] was 1.99%; in [9], 5.16%; in assay [10], 5.41%; in assay [11], 2.45%; in assay [12], -1.74%; in [13], -1.6%. In addition, the inhibition was 7% in assay [14]; 8.83% in [15]; 7.22% in assay [16]; 8.91% in [17]; -2.6% in [18]; 5.38% in [19]. Also, the inhibition in assay [20] is -1.38%.
Consider `Nc1nc(-c2ccccn2)c(-c2ccc3ncccc3n2)s1`, for which the inhibition in assay [1] is 1.04%; in assay [2], 0.57%; in assay [3], 0.83%; in assay [4], -0.64%; in assay [5], 6.59%; in assay [6], 1.28%. For the same compound, the inhibition in [7] was 3.29%; in assay [8], 2.8%; in assay [9], 5.95%; in assay [10], -0.21%; in assay [11] it was 1.76%; in [12], -1.15%. For the same compound, the inhibition was -0.55% in assay [13]; 4.05% in [14]; 5.74% in assay [15]; 2.87% in [16]; 3.05% in [17]; 4.8% in assay [18]. In addition, the inhibition in assay [19] was 0.96%; in assay [20] it was -1.16%.
Turning to `CNC(=O)c1cncc(/C=C/c2c(Cl)cccc2Cl)c1`, the inhibition in assay [1] was determined as 3.8%; in assay [2], 2.22%; in [3], 0.6%; in assay [4], 6.41%; in [5], 8.04%; in assay [6], 2.44%. Also, the inhibition was 4.25% in [7]; 3.64% in assay [8]; 5.05% in assay [9]; 3.45% in [10]; 6.19% in assay [11]; -3.5% in assay [12]. In addition, the inhibition was -0.45% in assay [13]; 2.99% in assay [14]; 2.83% in assay [15]; 0.54% in assay [16]; 0.66% in assay [17]; -0.69% in assay [18]. In addition, the values for the inhibition in assay [19] and in assay [20] were 2.57% and -1.45%, respectively.
